Results on 40 compounds are retold here after PubChem BioAssay (NCI).

Compounds without any hit were thinned out: in the full panel of roughly 83,000, 20% have a hit.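 Method: cells in 96-well plates; compound added at one concentration; 48 h incubation; percent growth measured; values under 10 scored active.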 A number with no mark means an inactive call. Active and inactive are the calls of the source.

The assay concerns HCT-15 colon. Put plainly: NCI-60 one-dose screen, 48 h (100 = growth as untreated, 0 = no growth, -100 = all killed). The note with it: 10 µM unless noted. The method, then:
Growth inhibition of the HCT-15 human tumor cell line is measured as a screen for anti-cancer activity. Cells are grown in 96 well plates and exposed to the test compound for 48 hours. Compounds are tested at a single concentration, which is 10^-5 M for most compounds. The reported endpoint is percent growth (GI% or GIPRCNT), where numbers from 0 - 100% represent growth inhibition, and numbers from -100% - 0 represent cell death. For example, a value of 40 represents 60% growth inhibition. A value of 0 means no net growth occurred over the course of the experiment. A value of -40 indicates 40% of cells at the beginning of the experiment died by the end of the experiment. A value of -100 means all cells are dead at the end of the experiment.
NCI-60 Human Tumor Cell Lines Screen was performed using the standard one-dose NCI protocol, which is described in more detail at https://dtp.cancer.gov/discovery_development/nci-60/default.htm.
Compounds with GIPRCNT values below 10 were considered active. Activity score was based on GIPRCNT using the following formula: […]
Score is 0 for GIPRCNT values of 100 or above, 50 for GIPRCNT values of 0, and 100 for GIPRCNT values of -100.
On to `Oc1ccccc1-c1nnc(SCc2ccc(O)c3ncccc23)n1-c1ccccc1`, for which the growth is 17.6%.
The figure for `C/C(=C(/c1ccc(O)cc1)c1ccc(OCCN2CCCCCC2)cc1)c1ccccc1` is -20.7% (active); for `CCOC(=O)/C(F)=C/C1CC1C1CCCCC1` (stereo not given) it is 102%.
The same measure for `COc1ccc(N2CCN(C(=O)CSc3ccc(-c4nc5cc(C)c(C)cc5[nH]4)cn3)CC2)cc1`: 52.8%; for `C/C(=N\NC(=O)CSc1nc2sc3c(c2c(=O)n1-c1ccccc1)CCC(C)C3)c1ccc(Cl)cc1` (stereo not given): 25.7%; for `O=C(Nc1cc(F)cc2cccnc12)c1cnc(N2CCOCC2)cn1`: 32.4%.
The same measure for `CCc1ccc(NC(=O)N[C@@H](Cc2cccc(C)c2)C(=O)N[C@@H]2C(=O)N3CCC[C@H]3C(=O)N3CCCC[C@H]3C(=O)N[C@@H](CO)C(=O)N3C[C@H](C)C[C@H]3C(=O)O[C@H]2C)c(F)c1`: 15.5%; for `Cc1cn(-c2cc(NC(=O)c3cncc(C#Cc4cnc5ccc(O[C@@H]6CCOC6)nn45)c3)cc(C(F)(F)F)c2)cn1`: -31.2% (active).
Turning to `CS(=O)(=O)c1ccc2c(c1)c1c(n2S(=O)(=O)c2ccc(Cl)cc2)CCCC1`, the growth is 24%.
The figure for `CC(C)(C)n1nnnc1C(Nc1nccs1)c1cc2cccc3ccc4cccc1c4c32` (stereo not given) is 93.2%; for `COc1ccc(-c2nnc(/N=C3/C(=O)Nc4ccc(Br)cc43)o2)cc1` it is 91.3%; for `Cc1ccc(/C=C/CC(=O)Nc2ccc(C(=O)Nc3ccc(F)cc3N)nc2)cn1` it is 52.3%.
The same measure for `CC1(C)CC[C@]2(C(=O)N3CCCN(CC#N)CC3)CC[C@]3(C)C(=CC[C@@H]4[C@@]5(C)CC[C@H](O)C(C)(C)[C@@H]5CC[C@]43C)[C@H]2C1`: 19.1%; for `COc1ccc(C2CC(c3ccc(Nc4nc(NCCO)nc(Nc5ccc(Cl)cc5)n4)cc3)=Nc3c(N)nc(N)nc3N2)cc1` (stereo not given): 14.1%; for `O=C(O)CNS(=O)(=O)c1ccc(Oc2ccc(S(=O)(=O)NCC(=O)O)cc2)cc1`: 102%.
Consider `COc1cc(/C=N/Nc2ccnc3cc(Cl)ccc23)cc(OC)c1O`, for which the growth was -58.9% (active).
`CN(c1ccc(Cl)cc1)S(=O)(=O)c1ccc(-c2cnc(C3CC3)o2)cc1`: the growth is 15.6%.
The figure for `Oc1ccccc1/C=N/Nc1nc(N/N=C/c2ccccc2O)nc(N2CCOCC2)n1` is 3.87% (active).
`Cc1cc(O)c2c(c1)C(=O)C(c1c(C)cc3c(c1O)C(=O)C=CC3=O)=CC2=O`: the growth is 46.5%.
The same measure for `CSc1ccc(/C(=N/N=C(N)N)c2ccccc2)cc1`: 12.4%; for `O=C1c2c(c3c4cccnc4[nH]c3c3ccc4ccccc4c23)C(=O)N1CCN1CCOCC1`: 47.5%.
The same measure for `NC(=O)c1c(NC(=O)c2cccc(OC(F)(F)F)c2)sc2c1CCC(=O)C2`: 19.2%; for `CN1CCN(Cc2ccc(NC(=O)c3cncc(C#Cc4cnc5ccc(O[C@H]6CCOC6)nn45)c3)cc2C(F)(F)F)CC1`: -49.3% (active); for `Cc1cc(-c2ccc3nc(N)sc3c2)nc2ccc3[nH]ncc3c12`: 33.9%.
The figure for `O=C(NNc1nc2cc(F)c(F)cc2n2cccc12)c1cccnn1` is 29.1%; for `CC[C@]12C=CCN3CC[C@]4(C(=C(C(=O)OC)C1)Nc1cc5c(cc14)[C@@H]1[C@H](O5)[C@@H](O)[C@@]4(CC)CC(C(=O)OC)=C5Nc6cc(OC)ccc6[C@@]56CCN1[C@@H]46)[C@@H]32` it is -19.9% (active); for `Nc1ccc(-c2nnc(SCc3ccc(O)c4ncccc34)o2)cc1` it is 10.2%.
Take `Cc1cc2nc(C(Cl)Cl)nc(-c3ccco3)n2n1`: the growth was 72%.
The figure for `CN1C(=O)N(C)C2Nn3c(s/c(=C\c4ccccn4)c3=O)=NC21` (stereo not given) is 99.9%.
The figure for `O=C(CCCCCCN1CC(=O)N2[C@@H](c3cccc(Br)c3)c3[nH]c4ccccc4c3C[C@H]2C1=O)NO` is 68.7%.
The figure for `O=C(/C=C1\C=CN(CCCCCCF)c2ccccc21)n1ccc2ccccc21` is 101%; for `CN1C(=O)N(C)C2C1NN=c1s/c(=C\c3ccccn3)c(=O)n12` (stereo not given) it is 79.4%; for `Oc1ccc(CSc2nnc(-c3cnccn3)o2)c2cccnc12` it is 13.8%.
For the compound `O=S(=O)(NC1CC2CCC1C2)c1ccc2c(c1)C(=NO)c1cc(S(=O)(=O)NC3CC4CCC3C4)ccc1-2` (stereo not given), the growth was 31.2%.
The figure for `COc1ccc(OC)c(NC2=C(Cl)C(=O)C(C)=C(C)C2=O)c1` is 94.7%; for `Cc1ccc(/C=C/c2nn3c(-c4ccco4)nnc3s2)cc1` it is 96.1%.
The same measure for `Cc1ccccc1NC1CC(=O)N(c2ccc(Cl)cc2Cl)C1=O` (stereo not given): 101%; for `COc1ccc(-c2nc3cc(Cl)c(Cl)cc3n2CC(=O)N=Nc2c(O)[nH]c3ccc(Cl)cc23)cc1`: 5.04% (active); for `CS(=O)(=O)c1ccc(-c2nn(-c3ccccc3)cc2/C=N/NC(=O)c2ccncc2)cc1`: 69.5%.
The same measure for `C=C(C)[C@@H]1CC[C@]2(C(=O)ON)CC[C@]3(C)[C@H](CC[C@@H]4[C@@]5(C)C/C(=C/c6ccc(Br)cc6)C(=O)C(C)(C)[C@@H]5CC[C@]43C)[C@@H]12`: 57.8%.
